TGFb inhibitor: qHTS for Inhibitors of TGF-b; HepG2 CAGA-GFP TGF-b/SMAD3 reporter, GFP fluorescence, 18 h; TGF-beta stimulated, 500 pg/mL final; Potency, µM (top dose mostly 46.1 µM), inactives show at the top dose activity, negative = inhibition, most hits filed as inhibitors; 1.2% of 410,000 active; also: potency is read from the fitted curve at half-maximal effect; % is scaled to controls: 0 for no effect and ±100 for the full control effect; nearly all actives have a fitted effect of over 65% in size
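Per well, imaged GFP fluorescence of HEPG2 CAGA-GFP cells gives the signal; cells get compound, then TGF-beta (500 pg/mL final), 18 h at 37 degrees C; %Activity versus -TGF-beta and +DMSO controls.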
DT40 TDP1 CPT: qHTS for Inhibitors of human tyrosyl-DNA phosphodiesterase 1 (TDP1): qHTS in cells in presence of CPT; 12% of 420,000 active; Potency, µM (series often up to 46.2 µM), for the others: at the top dose activity change, negative = growth inhibition, actives largely listed as inhibitors; AID 686979, 2013; chicken DT40 Tdp1-/-;hTDP1 cells + 20 nM CPT, ATP luminescence, 48 h; also: potency is read from the fitted curve at half-maximal effect; % is scaled to controls: 0 for no effect and ±100 for the full control effect; nearly all actives have a fitted effect of over 55% in size
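Chicken DT40 Tdp1-/- cells complemented with human TDP1, 400 cells/well, exposed to compounds plus 20 nM camptothecin for at least 48 h at 37 C; viability read as ATP content by CellTiter-Glo luminescence.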
HepG2 tox: qHTS for Inhibitors of TGF-b: Cytotox Counterscreen | Potency, µM (doses to about 46.1 µM), inactives show at the highest dose activity change, negative = cytotoxicity, actives largely listed as cytotoxic | HepG2 CAGA-GFP viability, ATP luminescence, 18 h | 0.76% of 410,000 active; also: potency is read from the fitted curve at half-maximal effect
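CellTiter-Glo luminescence gave cytotoxicity after 18 hours at 37 degrees C. The cells were HepG2 CAGA-GFP in 1% FBS DMEM, stimulated with 500 pg/mL TGF-beta after compound addition. %Activity was normalised to no-cell wells (complete cell-killing) and DMSO (no toxicity), and curves were fitted and classified.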
TDP1 cell noCPT: qHTS for Inhibitors of human tyrosyl-DNA phosphodiesterase 1 (TDP1): qHTS in cells in absence of CPT; DT40 Tdp1-/- hTDP1 cells, no CPT, ATP luminescence, 48 h; Potency, µM (highest dose often 46.2 µM), for the others: top-dose activity change, negative = growth inhibition, hits mostly inhibitors; 15% of 420,000 active; AID 686978, 2013; also: potency is read from the fitted curve at half-maximal effect; % is scaled to controls: 0 for no effect and ±100 for the full control effect; nearly all actives have a fitted effect of over 55% in size
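Growth kinetics read by CellTiter-Glo luminescence after ≥48 hr at 37 °C. Cells: DT40 Tdp1-/- stably carrying human TDP1, 400 per well, compound exposure in the absence of CPT (DMSO vehicle).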
IL1B secr inh: qHTS for Inhibitors of Inflammasome Signaling: IL-1-beta AlphaLISA Primary Screen; THP-1 LPS/ATP IL-1B secretion, AlphaLISA, 16 h; stronger effect = lower value; activity change, % at 57.5 µM; 4.7% of 360,000 active; AID 743279, 2014; in the data active = activity change below about -50%; inconclusive = mostly about -30% to -49%; also: % is scaled to controls: 0 for no effect and ±100 for the full control effect
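THP-1 cells pretreated 1 hr with compounds (up to 57.5 uM final), then stimulated with LPS (250 ng/mL final) plus ATP (1.25 mM final); secreted IL-1B measured by AlphaLISA after 16 hr, decreased signal indicating inhibition.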
S-ASM inh: Inhibitors of Secretory Acid Sphingomyelinase (S-ASM): qHTS | 0.006% of 340,000 active | AID 504937, 2011 | Sphingomyelin phosphodiesterase (Homo sapiens), P17405 | Potency, µM (doses to about 57.5 µM), for the others: at the top dose activity change, negative = inhibition, actives largely listed as inhibitors | placental ASM, HMU-PC fluorogenic substrate, 60 min; also: potency is read from the fitted curve at half-maximal effect
Target sequence (P17405 47-631 limits assumed): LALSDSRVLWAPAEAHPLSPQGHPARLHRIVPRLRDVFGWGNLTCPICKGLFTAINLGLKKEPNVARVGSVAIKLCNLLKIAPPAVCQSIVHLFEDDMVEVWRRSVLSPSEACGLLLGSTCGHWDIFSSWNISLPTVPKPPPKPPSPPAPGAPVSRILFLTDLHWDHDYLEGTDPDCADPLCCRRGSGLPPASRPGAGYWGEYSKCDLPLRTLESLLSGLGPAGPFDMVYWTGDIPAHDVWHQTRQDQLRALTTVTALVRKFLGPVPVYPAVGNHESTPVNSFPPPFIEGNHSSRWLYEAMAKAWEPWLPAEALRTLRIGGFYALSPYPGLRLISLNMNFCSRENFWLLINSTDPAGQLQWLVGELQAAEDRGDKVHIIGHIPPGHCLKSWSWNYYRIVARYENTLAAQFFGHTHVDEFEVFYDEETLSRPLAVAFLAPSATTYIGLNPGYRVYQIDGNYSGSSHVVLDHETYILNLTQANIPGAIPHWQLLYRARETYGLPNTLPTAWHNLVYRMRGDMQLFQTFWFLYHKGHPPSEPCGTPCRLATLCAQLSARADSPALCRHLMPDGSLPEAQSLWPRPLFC
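Human placenta-derived ASM enzyme was preincubated with compound for 10 minutes at room temperature, then given fluorogenic substrate HMU-PC0 (9 uM final) for 60 minutes at 37 °C; a pH 10 stop preceded fluorescence reading at Ex 386/Em 447 nm.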
Numbers without * were called inactive; i = inactive; ? = inconclusive; / = not tested or not shown; [ ] = another dose, or the depositor's remark. Most compounds without a hit are left out; they make up all but 19% or so of the library. Unless noted, calls follow the shape of the dose curve; as a rule, active = well fitted curve in the direction sought with a large enough effect; inconclusive = small, poorly fitted or top-dose-only effect, or another doubt; inactive = no such curve, though single readings can be large; an effect the other way counts as inactive or inconclusive.

SMILES	TGFb inhibitor	DT40 TDP1 CPT	HepG2 tox	TDP1 cell noCPT	IL1B secr inh	S-ASM inh
CCOc1ccc(NC(=O)c2ccccn2)cc1	?	-45.1%	-67.9%	13µM*	-4.4	-1.1%
O=[N+]([O-])c1ccc(O)c(CSc2nnnn2-c2ccccc2)c1	-2.5%	-20.5%	2.8%	-5.2%	11.0	-2.7%
O=C(CCC(=O)N/N=C/c1cc(Cl)cc(Cl)c1O)NCc1ccccc1	-22.9%	?	-25.4%	23.1µM*	165.9	i
O=S(=O)(c1ccccc1)N(CC(O)Cn1c2ccccc2c2ccccc21)c1ccccc1 (stereo unspecified)	?	?	-40.1%	?	-52.5*	-14.7%
O=C1CC(c2nc3ccccc3n2CCCOc2ccccc2)CN1c1ccc(F)cc1 (stereo unspecified)	-26.6%	16.4µM*	-20.6%	8.2µM*	/	/
Cc1cc(C(=O)N/N=C/c2cccn2C)no1	-11.6%	10.2%	1.7%	-11.6%	-7.6	-2.1%
Cc1cc(/C=N/NC(=O)c2cccc(F)c2)c(C)n1-c1ccccc1	-16.1%	?	-24.6%	29.1µM*	-26.1	-3.8%
COc1ccccc1C1CN(CCNC(=O)c2sccc2Cl)Cc2ccccc2O1 (stereo unspecified)	/	-20.8%[9.04 µM]	/	-2.3%	/	/
COc1ccc(CCNC(=O)c2cc(-c3ccncc3)nc3c(Cl)cccc23)cc1OC	4.0%	20.6µM*	7.1%	20.6µM*	-2.6	0.6%
C=C(C)COc1ccc(-c2[nH]ncc2Oc2ccccc2OC)c(O)c1	?	?	-109.9%	?	-61.6*	-2.3%
COc1ccc(-c2cc(C(=O)OCC(=O)Nc3ccc4c(c3)OCO4)c3ccccc3n2)cc1	0.8%	?	-16.6%	20.6µM*	-7.9	72.6%
Cc1ccc(Cn2c(CCNC(=O)c3cccc(C)c3)nc3ccccc32)cc1	?	18.4µM*	-13.5%	?	/	/
C[C@@]12CCC[C@@](C)(C(=O)O)C1CC[C@@]13C[C@@H](NCc4ccccc4)[C@@](C)(CCC12)C3 (stereo partly specified)	4.5%	?	-1.3%	20.6µM*	0.0	-3.1%
COc1cccc(OC)c1C(=O)Nc1ccc2c(c1)CCCN2S(=O)(=O)c1ccc(C)cc1	7.9%	?	-0.6%	?	-13.2	-1.3%
CN1C(C(=O)NCC2CC2)CC2Cn3c(nc4cc(Cl)c(Cl)cc43)C21 (stereo unspecified)	-4.7%	-16.6%	-2.4%	-17.6%	6.3	-1.5%
O=[N+]([O-])c1cc(/C=N/N/C(=N/c2ccccn2)c2ccccn2)ccc1O	?	3.26µM*	-38.6%	4.61µM*	110.6	-7.6%
Clc1ccc(C(c2nnnn2C2CCCC2)N2CCN(Cc3ccncc3)CC2)cc1 (stereo unspecified)	45.3%	?	-15.5%	?	-19.4	2.5%
O=[N+]([O-])c1ccc(N=NNc2ccccc2)cc1	-6.5%	?	-6.3%	-13.0%	-2.7	-1.9%
Cc1nc2ccccn2c1-c1csc(Nc2ccc(C(=O)O)cc2)n1	0.0%	2.91µM*	2.5%	3.66µM*	94.9	5.6%
